# Mdm2-MdmX inh = inhibitors of human Mdm2-MdmX association, primary screen, cell-based, luminescence, split luciferase, SaOS-2, uHTS | Protein Mdm4 (Homo sapiens) + E3 ubiquitin-protein ligase Mdm2 (Homo sapiens), … | SaOS-2 split-luciferase Mdm2/MdmX complementation | inhibition, % at 8 µM | 330,000 compounds, 3% hits;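 active = inhibition of at least 50% at 8 µM in the primary screen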
# Target sequence (O15151 whole entry, looked up): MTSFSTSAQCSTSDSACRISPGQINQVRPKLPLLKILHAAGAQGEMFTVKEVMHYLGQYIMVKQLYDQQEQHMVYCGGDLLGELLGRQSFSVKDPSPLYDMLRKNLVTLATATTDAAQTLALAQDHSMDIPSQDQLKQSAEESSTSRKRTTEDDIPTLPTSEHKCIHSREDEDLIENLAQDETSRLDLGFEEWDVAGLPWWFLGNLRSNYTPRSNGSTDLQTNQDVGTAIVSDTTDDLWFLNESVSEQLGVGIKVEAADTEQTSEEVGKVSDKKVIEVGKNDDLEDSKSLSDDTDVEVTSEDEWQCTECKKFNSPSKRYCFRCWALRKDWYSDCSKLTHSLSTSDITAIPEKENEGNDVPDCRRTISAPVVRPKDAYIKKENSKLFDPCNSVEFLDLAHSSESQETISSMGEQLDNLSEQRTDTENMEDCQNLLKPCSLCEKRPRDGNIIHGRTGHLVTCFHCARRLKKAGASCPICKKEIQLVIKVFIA
# Target sequence (Q00987 whole entry, looked up): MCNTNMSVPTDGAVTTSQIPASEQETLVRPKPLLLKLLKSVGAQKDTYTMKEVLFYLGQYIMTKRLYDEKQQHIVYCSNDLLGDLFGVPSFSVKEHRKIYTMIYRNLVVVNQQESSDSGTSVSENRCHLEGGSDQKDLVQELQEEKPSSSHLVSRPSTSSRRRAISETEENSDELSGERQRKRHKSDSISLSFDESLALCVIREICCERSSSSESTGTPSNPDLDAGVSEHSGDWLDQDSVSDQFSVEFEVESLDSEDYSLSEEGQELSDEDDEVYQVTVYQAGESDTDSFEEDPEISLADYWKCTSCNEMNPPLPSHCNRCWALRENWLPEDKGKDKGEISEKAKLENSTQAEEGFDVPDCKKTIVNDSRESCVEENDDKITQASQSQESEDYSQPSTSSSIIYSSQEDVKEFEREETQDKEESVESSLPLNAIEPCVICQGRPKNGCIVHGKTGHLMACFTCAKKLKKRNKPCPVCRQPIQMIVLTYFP
# Beta apoptosis = inhibitors of cytokine-induced beta cell apoptosis, primary screen, luminescence; INS-1E cytokine-induced death, ATP luminescence, 48 h; percent of positive-control rescue, neutral wells zero; protection from apoptosis, % (test concentration not listed); 300,000 compounds, 0.8% hits; AID 435005, 2010;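 active = Every replicate reaches about 75%, or at least half do and their mean reaches it too, limit read from the data; inconclusive = At least half of replicates reach the limit but their mean does not; inactive = Under half of replicates reach the limit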;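 note: 0% = cytokine-treated negative control wells and 100% = positive control rescue; higher means more ATP so stronger rescue from cytokine killing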
# Calb FLC = C. albicans growth inhibition with fluconazole, primary screen, CaCi-2 strain, Alamar Blue fluorescence. C. albicans CaCi-2 (fluconazole-resistant clinical isolate) + fluconazole, 48 h. growth inhibition, % (no concentration beside the values). 300,000 compounds, 0.57% hits. AID 1979, 2009;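 active = growth inhibition above about 58% in most replicates, limit read from the data, passing the limit was not always enough; inconclusive = exactly half the replicates above a set limit; inactive = most replicates below a set limit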;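 note: all wells also contain fluconazole at 8 µg/ml as a sub-toxic cotreatment; 0% = median of DMSO wells and 100% = median of geldanamycin control wells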
# CSC inhib = cancer stem cell viability inhibitors, primary screen, luminescence; 300,000 compounds, 1.1% hits; cancer stem cell-like cells viability; inhibition, % at 7.5 µM; in the data active = inhibition above about 75%; inconclusive = no clear call, values can overlap the other calls; tested in HMLE shEcad cells
# MPTP inh = mitochondrial permeability transition pore inhibitors, primary screen, biochemical, isolated mouse mitochondria, absorbance | 360,000 compounds, 1.4% hits | AID 602449, 2012 | Ca2+ swelling absorbance, 30 min | inhibition, % at 10 µM;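 active = inhibition of 50% or more, scaled per plate between neutral and stimulator controls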;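 note: 0% = DMSO wells given calcium and 100% = 1 mM EGTA wells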
# Mdm2 MdmX conf = Mdm2-MdmX complex disruptors, retested hits, confirmation, luminescence, single concentration; 10,000 compounds, 55% hits; Mdm2-MdmX binding, luminescent assay; shares compounds with Mdm2-MdmX inh; inhibition, % at 8 µM; AID 489028, 2010; in the data active = inhibition above about 40%
# FLuc counter = full-length luciferase signal inhibition, confirmation, counter-screen for Mdm2/MdmX interaction inhibitor project, cell-based, single concentration, SaOS-2. AID 504607, 2011. 6,200 compounds, 77% hits. SaOS-2 full-length luciferase counterscreen, luminescence. inhibition, % at 8 µM. shares compounds with Mdm2-MdmX inh;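 active = mean inhibition at 8 µM reaching about 37%, which flags the compound as non-specific, limit read from the data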;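 note: p53-null SaOS-2 cells with luciferase driven by a doxycycline-inducible promoter; compound on cells about two nights before reading with doxycycline added after day one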
# * hit, by the source's call; ? = inconclusive; / = not tested or not shown. Shown are actives, neighbours in structure and some others; about 4.8% of the full set was active somewhere.
SMILES,Mdm2-MdmX inh,Beta apoptosis,Calb FLC,CSC inhib,MPTP inh,Mdm2 MdmX conf,FLuc counter
CC(=O)Nc1ccc(Nc2cc(C)nc3c(-c4ccc(Cl)cc4)cnn23)cc1,81.1*,6.6,0.4,/,0.8,86.9*,155.9*
COc1ccccc1CN1CCC(CNS(=O)(=O)c2cc(-c3cc(C)no3)ccc2C)CC1,55.7*,-9.6,18.8,24.2,3.7,43.9*,75.0*
CC(=O)CS(=O)(=O)c1ccc(Oc2ccc(S(=O)(=O)CC(C)=O)cc2)cc1,-4.4,4.5,-4.1,-18.1,0.5,/,/
Cc1onc(-c2ccccc2Cl)c1C(=O)N1CCN(c2cccc(Cl)c2)CC1,54.3*,/,-0.6,56.1,-2.0,59.1*,56.8*
C[C@H](CO)N1C[C@H](C)[C@@H](CN(C)C)Oc2c(NS(=O)(=O)c3cccs3)cccc2C1=O,2.0,-1.0,/,6.5,0.2,/,/
COc1ccc(N2C(=O)N3[C@H](c4cccc(C)c4)[C@@H]4C(=O)N(Cc5ccccc5)C(=O)[C@@H]4[C@]3(Cc3ccccc3)C2=O)cc1,69.8*,8.9,7.7,-7.0,/,79.7*,35.6
CCS(=O)(=O)c1ccc(OC)c(N=Nc2ccc(O)c3ncccc23)c1,70.5*,108.2*,-11.6,-4.2,-0.5,53.5*,50.3*
COc1cccc(CSc2nc3ccccc3cc2C=O)c1,68.1*,10.1,-2.0,-15.2,1.9,64.3*,60.8*
CCOC(=O)C(C(=O)OCC)C(C(=O)OCC)N1CCOCC1 (configuration not stated),100.5*,/,-8.0,34.9,-1.8,-16.1,/
COc1ccc(NC2=NCC(=O)N2Cc2cccs2)cc1,55.5*,0.4,8.9,-13.8,-12.3,1.8,/
CC(=O)c1ccc(OCC(=O)N2CCCC2c2ccc3c(c2)OCCCO3)cc1 (configuration not stated),12.8,-17.3,/,-2.5,-1.1,/,/
Cc1ccc(C)c(Cn2c3ccccc3c3cnn(CC(=O)NCCCN4CCCCC4)c(=O)c32)c1,92.0*,8.3,8.7,-12.7,5.4,47.7*,48.4*
CCOc1ccc(CN2CCN(CCCc3ccccc3)CC2CCO)cc1 (configuration not stated),11.0,/,-11.8,0.4,0.0,/,/
COC(=O)c1c(NC(=O)COc2ccc(Cl)cc2)sc2c1CC(C)(C)NC2(C)C,94.9*,102.3*,32.1,10.1,2.1,98.8*,-0.4
CSc1nc(C(=O)N2CCCC(C(=O)c3ccc(Cl)cc3)C2)cs1 (configuration not stated),18.6,-5.2,-4.5,2.4,1.7,/,/
Cn1c(C(=O)NCc2cccs2)cc2oc3ccccc3c21,77.4*,-1.9,0.0,-11.4,8.7,72.4*,27.7
Cc1ccc(/C=C2\SC(=S)N(CC(=O)Nc3cccnc3)C2=O)cc1,17.7,-1.2,-1.5,7.9,6.7,/,/
Cc1ccc(-n2c(=O)[nH]c3ncccc3c2=O)cc1,-10.0,/,25.3,-17.9,-1.7,/,/
N#C/C(=C\c1ccc([N+](=O)[O-])o1)c1nc2ccccc2[nH]1,97.1*,100.1*,25.1,?,/,69.6*,60.6*
COc1cccc(N2CCN(c3ccc(S(=O)(=O)N4CCN(C)CC4)cc3[N+](=O)[O-])CC2)c1,-10.5,2.3,/,21.0,-1.9,/,/
O=C(C1=C[C@@H](C2CCCCC2)C[C@@H](OCc2ccc(CO)cc2)O1)N1CCN(Cc2ccc3c(c2)OCO3)CC1,37.2,24.4,17.1,41.3,-1.3,/,/
NC(=O)Cn1c(=O)n(CCc2ccccc2)c(=O)c2c3c(sc21)CCCC3,58.3*,-3.5,-7.5,-13.7,-0.9,1.4,/
Cc1cc(NC(=O)CSc2nc3cc(Cl)ccc3c(=O)n2C(C)C)no1,55.6*,/,/,/,-1.1,19.6,/
NS(=O)(=O)c1ccc2nc(NC(=O)c3ccc4ncsc4c3)sc2c1,-8.8,-1.9,/,5.0,-0.5,/,/
C=C[C@@H]1c2cccc(C)c2N(S(=O)(=O)c2ccc(C)cc2)[C@H](c2ccc(OC(C)=O)cc2)C1(C#N)C#N,51.3*,2.0,/,106.7*,0.1,-4.0,/
SMILES,Mdm2-MdmX inh,Beta apoptosis,Calb FLC,CSC inhib,MPTP inh,Mdm2 MdmX conf,FLuc counter
CN(C)c1cc[n+](CC(=O)c2ccc(-c3ccccc3)cc2)cc1,59.7*,106.2*,112.3*,13.1,9.5,44.3*,48.1*
O=C(N/N=C/c1ccccc1)c1ccc(NC(=O)c2ccc(F)cc2)cc1,-0.2,1.8,-8.8,3.3,0.8,/,/
COc1cc(Cl)ccc1NC(=S)N(CCCN1CCOCC1)Cc1cn(C)c2ccccc12,55.2*,-11.9,25.3,7.8,-1.0,22.1,/
Cc1cc(=O)[nH]c2cc(O)ccc12,-2.2,-5.7,-24.0,-9.2,0.2,/,/
Cc1ccccc1S(=O)(=O)NC(=O)C1(C)CCN1C(=O)CC1CCCC1 (configuration not stated),/,/,/,/,0.3,/,/
COc1ccc(CCC(=O)Nc2cccc(Cl)c2)cc1,-15.1,-4.2,-4.6,-12.1,1.8,/,/
CC1(C)CC[C@]2(C(=O)O[C@@H]3OC(CO)[C@@H](O)[C@H](O)[C@H]3O)CC[C@]3(C)C(=CCC4[C@@]5(C)CC[C@H](O[C@@H]6OC(C(=O)O)[C@@H](O)[C@H](O)[C@H]6O)C(C)(C)C5CC[C@]43C)[C@@H]2C1 (some centres not stated),-14.0,-1.4,/,28.5,0.2,/,/
COc1cnn(C(C)(C)C)c(=O)c1Cl,-30.4,-3.0,-8.7,-10.5,-1.2,/,/
OCC[C@H]1C[C@@H](O)[C@H](O)[C@]2(CCCO2)O1,22.4,-1.0,-11.8,-2.7,-1.0,/,/
CCC(=O)NC(c1ccccc1OC)c1ccc2cccnc2c1O (configuration not stated),69.5*,109.1*,103.1*,92.9*,-0.2,59.7*,32.5
CCn1ncc(/C=N/N=C2\CCC3C4CCc5cc(O)ccc5C4CCC23C)c1C (configuration not stated),50.7*,/,?,58.0,0.6,-2.8,/
Cc1nc2ccc(S(=O)(=O)Nc3ccccc3C)cc2s1,0.4,0.4,21.8,39.6,-0.4,/,/
COc1ccc(NC(=O)c2cc(C3CCCCN3C(=O)OCc3ccccc3)on2)c(C)c1 (configuration not stated),/,/,/,/,-0.4,/,/
COc1ccc(C(C(=O)NC2CCCCC2)N(C(=O)CCl)c2ccc(Cl)cc2)cc1 (configuration not stated),100.2*,-18.3,2.2,9.7,0.6,98.8*,49.2*
CCOc1ccc(C(=O)N2CCN(CC(=O)N3CCCC3)CC2)cc1OCC,-21.9,1.9,/,/,0.1,/,/
COc1cccc(/C=C/C(=O)Nc2ccc(C(=O)Nc3cccc(S(N)(=O)=O)c3)cc2)c1OC,70.7*,12.9,12.5,4.5,1.1,18.9,/
